In the supplement of paper PMC10849652:
Targets with a hit are over-represented here; the source holds about 8,800 in all. About 0.5% of all pairs of compound and target were hits.

Legend:
Test in all cases: log2 fold change, soluble protein after heating vs DMSO (PISA); higher = thermal stabilisation; K562 lysate, 10 uM; active = over 0.2 and 3.5 SD of the protein, either way, in both replicates (recomputed)
[1] = compound: CCCS(=O)(=O)Nc1ccc(F)c(C(=O)c2c[nH]c3ncc(-c4ccc(Cl)cc4)cc23)c1F [vemurafenib]
Outline: (§1)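 K562 pellets were dounce-homogenised in PBS pH 7.4 with 1 mM MgCl2, and the crude extract at 1 mg/mL protein was treated with 10 μM compound for 30 min. Aliquots were heated for 3 min across 48°C-58°C, pooled, and brought to 0.5% NP-40 at 4°C; soluble protein was the supernatant after 21,000xg for 90 min. Soluble protein was quantified by TMTpro 16plex LC-MS/MS with channel sums equalised, and reported as log2 fold change in thermal stability against DMSO controls, with values from duplicates.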

[2] = compound: CCCS(=O)(=O)Nc1ccc(F)c(C(=O)c2c[nH]c3ncc(Cl)cc23)c1F
Outline: as §1

[3] = compound: CCN(CCCOc1ccc2c(Nc3cc(CC(=O)Nc4cccc(F)c4)[nH]n3)ncnc2c1)CCOP(=O)(O)O [barasertib]
Outline: as §1

[4] = compound: CC[C@@H]1C(=O)N(C)c2cnc(Nc3ccc(C(=O)NC4CCN(C)CC4)cc3OC)nc2N1C1CCCC1
Outline: as §1

[5] = compound: CC[C@@H]1C(=O)N(C)c2cnc(Nc3ccc(C(=O)N[C@H]4CC[C@H](N5CCN(CC6CC6)CC5)CC4)cc3OC)nc2N1C(C)C [volasertib]
Outline: as §1

[6] = compound: CCn1c(C(=O)N(C2CC2)C2CC2)cc2c3c(ncn3C)c(Nc3cc(C)n(C)n3)nc21
Outline: as §1

[7] = compound: CCn1cc(-c2ccnc3[nH]c(-c4cccc(CN(C)C)c4)cc23)c(-c2ccc(NC(=O)N(C)C)cc2)n1
Outline: as §1

[8] = compound: CN1CCC(CNc2ccc3ncc(-c4cccc(OC(F)(F)F)c4)n3n2)CC1
Outline: as §1

[9] = compound: CN1CCN(CCOc2cc(OC3CCOCC3)c3c(Nc4c(Cl)ccc5c4OCO5)ncnc3c2)CC1 [saracatinib]
Outline: as §1

[10] = compound: CN1CCN(c2nc(C3=C(c4c[nH]c5ccccc45)C(=O)NC3=O)c3ccccc3n2)CC1 [sotrastaurin]
Outline: as §1

[11] = compound: CN1CC[C@H](c2c(O)cc(O)c3c(=O)cc(-c4ccccc4Cl)oc23)[C@H](O)C1 [alvocidib]
Outline: as §1

[12] = compound: CN1CCc2c(c3ccccc3n2Cc2ccc(C(=O)NO)cc2)C1 [Tubastatin A]
Outline: as §1

[13] = compound: CNC(=O)C1=CC=CC=C1NC2=NC(=NC=C2Cl)NC3=C(C=C(C=C3)N4CCOCC4)OC
Outline: as §1

[14] = compound: CNC(=O)c1ccc(Nc2ncc(C(F)(F)F)c(NCc3nccnc3N(C)S(C)(=O)=O)n2)cc1 [defactinib]
Outline: as §1

[15] = compound: CNc1nc(-c2ccc3c(N)n[nH]c3c2)cc(N2C[C@@H](C(=O)NC3CCCCC3)CC[C@H]2C)n1
Outline: as §1

[16] = compound: COC(=O)N[C@@H](C)CNc1nccc(-c2cn(C(C)C)nc2-c2cc(Cl)cc(NS(C)(=O)=O)c2F)n1 [encorafenib]
Outline: as §1

[17] = compound: COC(=O)[C@H](CCSC)NC(=O)C1=C(C=C(C=C1)NC[C@H](CS)N)C2=CC=CC=C2
Outline: as §1

[18] = compound: COc1cc(Nc2ncc3c(n2)-c2ccc(Cl)cc2C(c2c(F)cccc2OC)=NC3)ccc1C(=O)O [alisertib]
Outline: as §1

[19] = compound: COc1cc2nc(-c3cc(F)ccc3O)nc(N[C@@H]3CNC[C@H]3C(C)(C)O)c2cc1OC
Outline: as §1

[20] = compound: COc1cc2ncnc(Nc3ccc(F)c(Cl)c3)c2cc1OCCCN1CCOCC1 [gefitinib]
Outline: as §1

Measured: log2 fold change

DOCK8 (UniProt Q8NF50)
Sequence of UniProt Q8NF50 (Q8NF50 whole entry, looked up): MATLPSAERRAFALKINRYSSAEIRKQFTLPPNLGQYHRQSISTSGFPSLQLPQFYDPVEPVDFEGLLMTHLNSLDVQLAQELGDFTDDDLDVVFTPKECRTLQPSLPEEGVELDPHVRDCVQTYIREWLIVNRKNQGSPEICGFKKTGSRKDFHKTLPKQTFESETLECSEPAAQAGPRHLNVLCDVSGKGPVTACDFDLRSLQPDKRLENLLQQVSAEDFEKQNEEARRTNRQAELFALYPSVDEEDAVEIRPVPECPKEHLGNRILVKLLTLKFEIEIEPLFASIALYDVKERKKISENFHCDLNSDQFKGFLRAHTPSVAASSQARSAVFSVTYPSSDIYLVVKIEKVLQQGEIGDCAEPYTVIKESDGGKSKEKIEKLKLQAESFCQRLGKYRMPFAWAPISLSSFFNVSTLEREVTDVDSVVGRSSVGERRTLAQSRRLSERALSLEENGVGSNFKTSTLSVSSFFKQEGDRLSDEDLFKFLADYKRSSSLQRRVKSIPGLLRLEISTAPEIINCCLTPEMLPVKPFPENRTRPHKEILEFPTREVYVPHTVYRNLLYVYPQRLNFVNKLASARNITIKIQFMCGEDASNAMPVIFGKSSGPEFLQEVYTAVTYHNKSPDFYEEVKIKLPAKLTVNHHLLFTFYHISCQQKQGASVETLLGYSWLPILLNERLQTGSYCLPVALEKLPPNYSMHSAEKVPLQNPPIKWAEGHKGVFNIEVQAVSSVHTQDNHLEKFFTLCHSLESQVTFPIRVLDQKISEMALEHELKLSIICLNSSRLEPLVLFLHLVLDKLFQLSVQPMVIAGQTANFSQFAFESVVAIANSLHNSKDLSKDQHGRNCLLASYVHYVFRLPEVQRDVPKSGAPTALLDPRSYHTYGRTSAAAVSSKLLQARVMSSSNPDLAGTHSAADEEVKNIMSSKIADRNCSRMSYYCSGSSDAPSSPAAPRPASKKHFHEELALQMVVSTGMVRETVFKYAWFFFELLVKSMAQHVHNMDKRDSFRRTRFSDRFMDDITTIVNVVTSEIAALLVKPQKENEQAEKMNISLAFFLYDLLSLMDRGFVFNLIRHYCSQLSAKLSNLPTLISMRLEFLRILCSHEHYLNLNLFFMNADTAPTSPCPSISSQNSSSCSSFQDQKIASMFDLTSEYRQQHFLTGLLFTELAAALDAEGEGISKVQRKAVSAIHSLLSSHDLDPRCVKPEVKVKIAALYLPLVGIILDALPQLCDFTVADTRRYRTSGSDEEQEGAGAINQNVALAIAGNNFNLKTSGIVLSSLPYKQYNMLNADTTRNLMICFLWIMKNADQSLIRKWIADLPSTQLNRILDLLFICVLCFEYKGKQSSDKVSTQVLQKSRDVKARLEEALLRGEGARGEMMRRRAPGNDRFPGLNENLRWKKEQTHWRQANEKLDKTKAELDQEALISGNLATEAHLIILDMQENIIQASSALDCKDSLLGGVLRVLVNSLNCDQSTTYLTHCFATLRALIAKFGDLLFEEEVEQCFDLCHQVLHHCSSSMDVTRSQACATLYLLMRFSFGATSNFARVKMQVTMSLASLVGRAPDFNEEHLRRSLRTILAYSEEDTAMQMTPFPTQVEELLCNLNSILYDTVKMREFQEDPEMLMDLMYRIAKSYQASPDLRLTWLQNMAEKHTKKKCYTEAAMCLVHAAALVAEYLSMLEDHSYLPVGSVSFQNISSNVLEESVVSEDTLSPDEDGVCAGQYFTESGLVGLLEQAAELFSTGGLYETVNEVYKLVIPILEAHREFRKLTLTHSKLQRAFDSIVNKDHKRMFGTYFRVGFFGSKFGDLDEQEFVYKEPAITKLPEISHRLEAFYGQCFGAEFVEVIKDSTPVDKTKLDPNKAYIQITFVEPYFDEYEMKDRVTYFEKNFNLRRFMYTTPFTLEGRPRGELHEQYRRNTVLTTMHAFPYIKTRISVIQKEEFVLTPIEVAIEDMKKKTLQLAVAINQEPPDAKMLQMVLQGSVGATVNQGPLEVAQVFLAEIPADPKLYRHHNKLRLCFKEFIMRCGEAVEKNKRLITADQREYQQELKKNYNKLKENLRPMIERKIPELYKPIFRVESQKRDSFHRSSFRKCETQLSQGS
inactive: [1] 0.005 | [2] 0.013 | [3] 0.034 | [4] -0.075 | [5] -0.065 | [6] 0.04 | [7] 0 | [8] -0.033 | [9] 0.012 | [10] 0.023 | [11] 0.019 | [12] -0.098 | [13] 0.007 | [14] 0.001 | [15] -0.073 | [16] 0.003 | [17] 0.05 | [18] -0.01 | [19] 0.014 | [20] 0.005

DNAH10 (UniProt Q8IVF4)
inactive: [1] 0.067 | [2] 0 | [3] 0.069 | [4] 0.064 | [5] 0.044 | [6] -0.05 | [8] 0.139 | [9] 0.022 | [10] -0.029 | [11] -0.248 | [12] 0.056 | [13] -0.086 | [14] -0.074 | [15] 0.246 | [16] -0.04 | [17] -0.001 | [18] 0.027 | [19] 0.046 | [20] 0.043
active: [7] -0.582

CMTM3 (UniProt Q96MX0)
Sequence of UniProt Q96MX0 (Q96MX0 whole entry, looked up): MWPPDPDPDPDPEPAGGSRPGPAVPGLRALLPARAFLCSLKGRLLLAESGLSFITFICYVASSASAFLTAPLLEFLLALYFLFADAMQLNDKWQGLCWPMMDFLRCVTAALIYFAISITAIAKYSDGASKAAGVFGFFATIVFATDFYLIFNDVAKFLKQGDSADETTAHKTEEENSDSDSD
inactive: [1] 0.053 | [2] -0.014 | [3] -0.04 | [4] -0.089 | [5] 0.014 | [6] 0.03 | [7] 0.053 | [8] -0.055 | [9] 0.012 | [10] -0.005 | [11] -0.007 | [12] -0.231 | [13] 0.04 | [14] -0.022 | [15] 0.061 | [16] -0.011 | [17] 0.064 | [18] -0.099 | [19] -0.036 | [20] -0.123

COG7 (UniProt P83436)
Sequence of UniProt P83436 (P83436 whole entry, looked up): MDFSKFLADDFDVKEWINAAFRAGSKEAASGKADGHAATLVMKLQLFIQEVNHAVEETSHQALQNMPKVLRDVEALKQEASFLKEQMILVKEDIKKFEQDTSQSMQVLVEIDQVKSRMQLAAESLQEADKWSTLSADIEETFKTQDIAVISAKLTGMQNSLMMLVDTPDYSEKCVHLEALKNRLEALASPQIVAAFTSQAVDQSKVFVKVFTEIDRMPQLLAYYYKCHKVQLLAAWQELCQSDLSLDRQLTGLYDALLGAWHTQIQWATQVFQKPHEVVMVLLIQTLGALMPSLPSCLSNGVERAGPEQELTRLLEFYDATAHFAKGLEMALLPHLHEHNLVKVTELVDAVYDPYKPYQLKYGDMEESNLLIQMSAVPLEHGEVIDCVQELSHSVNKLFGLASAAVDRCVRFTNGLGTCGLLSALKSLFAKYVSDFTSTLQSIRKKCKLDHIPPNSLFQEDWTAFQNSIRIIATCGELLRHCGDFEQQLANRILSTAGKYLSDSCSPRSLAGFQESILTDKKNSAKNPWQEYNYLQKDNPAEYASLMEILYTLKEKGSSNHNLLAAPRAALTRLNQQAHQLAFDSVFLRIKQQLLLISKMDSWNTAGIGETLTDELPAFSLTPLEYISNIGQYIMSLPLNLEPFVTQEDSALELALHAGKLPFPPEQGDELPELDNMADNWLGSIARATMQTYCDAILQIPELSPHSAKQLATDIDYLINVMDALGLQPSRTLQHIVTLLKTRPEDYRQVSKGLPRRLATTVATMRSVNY
inactive: [1] 0.003 | [2] 0.018 | [3] 0.017 | [4] -0.054 | [5] -0.076 | [6] -0.003 | [7] -0.209 | [8] -0.019 | [9] 0.05 | [10] 0.039 | [11] 0.019 | [12] -0.114 | [13] -0.02 | [14] 0.056 | [15] -0.047 | [16] 0.028 | [17] 0.035 | [18] 0.014 | [19] 0.012 | [20] 0.004

CSTF2 (UniProt P33240)
Sequence of UniProt P33240 (P33240 whole entry, looked up): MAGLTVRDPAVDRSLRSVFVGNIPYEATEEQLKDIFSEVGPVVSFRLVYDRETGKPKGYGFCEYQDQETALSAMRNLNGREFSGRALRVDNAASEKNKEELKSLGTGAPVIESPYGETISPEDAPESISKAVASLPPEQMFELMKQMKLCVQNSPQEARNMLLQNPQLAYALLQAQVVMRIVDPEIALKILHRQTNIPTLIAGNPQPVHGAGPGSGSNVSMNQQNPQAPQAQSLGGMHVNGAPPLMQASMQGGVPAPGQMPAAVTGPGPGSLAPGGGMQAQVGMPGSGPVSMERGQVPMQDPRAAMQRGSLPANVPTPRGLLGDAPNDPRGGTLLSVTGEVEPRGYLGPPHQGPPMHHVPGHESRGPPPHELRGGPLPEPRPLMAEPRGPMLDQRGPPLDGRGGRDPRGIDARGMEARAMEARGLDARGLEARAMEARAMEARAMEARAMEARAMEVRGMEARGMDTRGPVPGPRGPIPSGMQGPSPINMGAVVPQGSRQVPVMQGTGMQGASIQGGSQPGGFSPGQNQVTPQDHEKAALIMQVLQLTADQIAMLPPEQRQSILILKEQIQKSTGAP
inactive: [1] 0.011 | [2] -0.015 | [4] 0.062 | [5] -0.012 | [6] -0.037 | [7] -0.053 | [8] 0.042 | [9] 0.007 | [10] 0.038 | [11] -0.023 | [12] 0.011 | [13] 0.014 | [14] -0.016 | [15] 0.024 | [16] -0.009 | [17] -0.099 | [18] 0.03 | [19] 0.011 | [20] 0.008
active: [3] 0.27

DERA (UniProt Q9Y315)
Sequence of UniProt Q9Y315 (Q9Y315 whole entry, looked up): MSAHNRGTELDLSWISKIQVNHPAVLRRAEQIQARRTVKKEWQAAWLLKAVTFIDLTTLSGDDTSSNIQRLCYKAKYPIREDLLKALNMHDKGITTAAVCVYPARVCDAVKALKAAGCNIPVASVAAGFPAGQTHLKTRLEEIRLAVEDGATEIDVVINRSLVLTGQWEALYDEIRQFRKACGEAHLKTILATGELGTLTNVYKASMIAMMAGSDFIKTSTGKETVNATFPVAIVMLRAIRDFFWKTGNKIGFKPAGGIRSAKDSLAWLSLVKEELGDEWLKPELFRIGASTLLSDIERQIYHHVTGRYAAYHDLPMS
active: [7] 0.985
inactive: [1] -0.013 | [2] -0.001 | [3] -0.064 | [4] 0.077 | [5] 0.025 | [6] -0.031 | [8] -0.115 | [9] 0 | [10] -0.03 | [11] 0.121 | [12] 0.018 | [13] 0.033 | [14] -0.003 | [15] 0.085 | [16] -0.005 | [17] -0.053 | [18] -0.059 | [19] -0.01 | [20] 0.087

CLASP2 isoform 3 (UniProt O75122)
inactive: [1] 0.054 | [2] -0.002 | [3] 0.02 | [4] 0.015 | [5] -0.006 | [6] 0.013 | [7] -0.162 | [8] 0.093 | [9] 0.011 | [10] 0.01 | [11] -0.151 | [12] -0.103 | [13] 0.007 | [14] -0.051 | [15] -0.003 | [16] 0.035 | [17] -0.008 | [18] 0.032 | [19] 0 | [20] -0.007

CNP (UniProt P09543)
Sequence of UniProt P09543 (P09543 whole entry, looked up): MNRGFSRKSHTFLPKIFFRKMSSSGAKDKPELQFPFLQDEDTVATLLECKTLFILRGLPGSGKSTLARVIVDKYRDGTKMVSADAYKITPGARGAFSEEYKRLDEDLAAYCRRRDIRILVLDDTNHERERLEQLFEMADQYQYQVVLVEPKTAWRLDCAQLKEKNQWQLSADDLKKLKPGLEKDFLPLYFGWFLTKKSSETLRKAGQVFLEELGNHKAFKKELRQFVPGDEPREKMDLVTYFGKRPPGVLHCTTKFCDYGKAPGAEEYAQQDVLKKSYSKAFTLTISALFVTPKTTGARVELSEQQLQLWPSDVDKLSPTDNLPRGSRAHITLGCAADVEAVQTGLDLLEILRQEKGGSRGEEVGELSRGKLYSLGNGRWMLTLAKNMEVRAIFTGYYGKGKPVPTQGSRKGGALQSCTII
inactive: [1] 0.005 | [2] -0.011 | [3] 0.003 | [4] -0.097 | [5] -0.022 | [6] 0.019 | [7] -0.023 | [8] -0.028 | [9] 0.01 | [10] -0.008 | [11] -0.005 | [12] -0.06 | [13] 0.011 | [14] 0.028 | [15] -0.03 | [16] 0.02 | [17] -0.003 | [18] 0.029 | [19] 0 | [20] -0.025
